Laboratory results: PubChem BioAssay (NCI)
Compounds without any hit were thinned out: in the full panel of roughly 83,000, 20% have a hit.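 96-well plates, one dose, 48 hours. Percent growth reported; active if below 10.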 The source made the active and inactive calls.

Key:
Test in all cases: NCI-60 one-dose screen, 48 h (100 = growth as untreated, 0 = no growth, -100 = all killed)
Conditions in all cases: 10 µM unless noted
T-47D breast = system: T-47D breast
BT-549 breast = system: BT-549 breast
MDA-MB-435 melanoma = system: MDA-MB-435 melanoma
SW-620 colon = system: SW-620 colon
MCF7 breast = system: MCF7 breast
HCT-116 colon = system: HCT-116 colon
HCC-2998 colon = system: HCC-2998 colon
KM12 colon = system: KM12 colon

Measured: growth

O=S(=O)(Oc1ccc(Br)cc1)c1ccc(Cl)cc1
inactive: T-47D breast 88.5% | BT-549 breast 99.8% | MDA-MB-435 melanoma 104% | SW-620 colon 102% | MCF7 breast 91.7% | HCT-116 colon 98.6% | HCC-2998 colon 83.2% | KM12 colon 99.3%

COc1ccc(/C=C/C(c2cc(OC)c(OC)c(OC)c2)n2ccnc2)cc1O (stereo not given)
inactive: T-47D breast 40.6% | BT-549 breast 44.3% | SW-620 colon 17.4% | MCF7 breast 17.9% | HCT-116 colon 16.7% | HCC-2998 colon 77% | KM12 colon 29%
active: MDA-MB-435 melanoma -25.6%

CC1(C)N=C(N)N=C(N)N1c1cccc(CCc2ccccc2)c1
active: HCC-2998 colon 2.34%
inactive: T-47D breast 37.7% | BT-549 breast 42.4% | MDA-MB-435 melanoma 47.5% | SW-620 colon 27.4% | MCF7 breast 23.8% | HCT-116 colon 19.8% | KM12 colon 21.9%

COc1ccc(-c2cc(-c3ccccc3)nc(N3CCN(CCNc4ccnc5cc(Cl)ccc45)CC3)n2)cc1
active: T-47D breast -48% | MDA-MB-435 melanoma -72.1% | SW-620 colon -75.4% | MCF7 breast -84.8% | HCT-116 colon -73.8% | HCC-2998 colon -81.5% | KM12 colon -26.9%
inactive: BT-549 breast 72.8%

COc1ccc(N2CCN(C(=O)c3sc4nc(C)c(Br)c(C)c4c3N)CC2)cc1
inactive: T-47D breast 79% | BT-549 breast 88.2% | MDA-MB-435 melanoma 98.7% | SW-620 colon 104% | MCF7 breast 81% | HCT-116 colon 99% | HCC-2998 colon 97.1% | KM12 colon 94%

O=C1C(Nc2ccccn2)=C(I)C(=O)c2ncccc21
active: T-47D breast -42.5% | BT-549 breast -68.5% | MDA-MB-435 melanoma -82.2% | SW-620 colon -64.6% | MCF7 breast -58.7% | HCT-116 colon -62.2% | KM12 colon -26.1%
inactive: HCC-2998 colon 53.1%

COc1cc(C(=O)n2nc(N3CCOCC3)c3cc(-n4cccc4)ccc32)cc(OC)c1OC
inactive: T-47D breast 60.5% | BT-549 breast 56.2% | MDA-MB-435 melanoma 75.2% | SW-620 colon 67.5% | MCF7 breast 52.1% | HCT-116 colon 48.6% | HCC-2998 colon 99.7% | KM12 colon 81.8%

Cn1ccc(=O)nc1
inactive: T-47D breast 99.1% | BT-549 breast 110% | MDA-MB-435 melanoma 106% | SW-620 colon 53.5% | MCF7 breast 52.2% | HCT-116 colon 60.6% | HCC-2998 colon 96.8% | KM12 colon 95%

CCCCC#Cc1c(I)n(C)c(=O)[nH]c1=O
active: T-47D breast -2.85% | BT-549 breast -57.1% | MDA-MB-435 melanoma -36.8% | SW-620 colon -93.2% | HCT-116 colon -41.1% | HCC-2998 colon -25.6%
inactive: MCF7 breast 52.3% | KM12 colon 108%

CCCCCCCCCCCCCOC(=O)c1c(C)[nH]c(/C=C2\N=C(c3ccc[nH]3)C=C2OC)c1C
active: SW-620 colon 3.08%
inactive: T-47D breast 27.2% | BT-549 breast 51.5% | MDA-MB-435 melanoma 19.2% | MCF7 breast 12.2% | HCT-116 colon 11.3% | HCC-2998 colon 22.8% | KM12 colon 12.7%

Cn1c(=O)c2[nH]c(SCC(=O)Nc3ccc(C(=O)/C=C/c4ccccc4Cl)cc3)nc2n(C)c1=O
inactive: T-47D breast 92.4% | BT-549 breast 83.3% | MDA-MB-435 melanoma 92% | SW-620 colon 95.8% | MCF7 breast 69.4% | HCT-116 colon 58.5% | HCC-2998 colon 106% | KM12 colon 97.9%

NC(=O)c1cccc([C@@H]2O[C@H](CO)[C@@H](O)[C@H]2O)c1
inactive: T-47D breast 85.7% | BT-549 breast 90.9% | MDA-MB-435 melanoma 106% | SW-620 colon 24% | MCF7 breast 61.8% | HCT-116 colon 72.7% | HCC-2998 colon 93.9% | KM12 colon 34.7%

CC1(C)NCCC[C@]2(C)[C@H]3CC[C@H]4[C@H]5[C@H](C(=O)/C=C/c6cccnc6)CCC[C@]5(CO)CC[C@@]4(C)[C@]3(C)CC[C@@H]12
inactive: T-47D breast 81.3% | BT-549 breast 88.2% | MDA-MB-435 melanoma 70.8% | MCF7 breast 22.1% | HCT-116 colon 37.2% | HCC-2998 colon 19.7% | KM12 colon 39.8%
active: SW-620 colon 7.51%

CCOC(=O)C(Cc1ccc(OC)cc1)C(=O)OCC
inactive: T-47D breast 20.7% | MDA-MB-435 melanoma 14.7% | SW-620 colon 35.1% | MCF7 breast 17.1% | HCT-116 colon 17.8% | HCC-2998 colon 55.5%
active: BT-549 breast -9.62% | KM12 colon 7.78%

O=C(Nc1ccc(Cl)cc1)Oc1c(Cl)c(Cl)c(Cl)c(Cl)c1Cl
inactive: T-47D breast 84.3% | BT-549 breast 92.6% | MDA-MB-435 melanoma 96.5% | SW-620 colon 101% | MCF7 breast 86% | HCT-116 colon 89.1% | HCC-2998 colon 107% | KM12 colon 96.6%

COc1cc2c(c(OC)c1OC)C(=O)CC(c1cccc(NC(=O)c3ccc(C#N)cc3)c1)O2 (stereo not given)
inactive: BT-549 breast 43.7% | MDA-MB-435 melanoma 74% | SW-620 colon 95.9% | MCF7 breast 65.6% | HCT-116 colon 62% | HCC-2998 colon 101% | KM12 colon 70.9%
active: T-47D breast 8.42%

COc1ccc(/C=C(/C(=O)n2cnnn2)c2cc(OC)c(OC)c(OC)c2)cc1
active: MDA-MB-435 melanoma -50.3%
inactive: T-47D breast 43.1% | BT-549 breast 38.2% | SW-620 colon 21.2% | MCF7 breast 16.2% | HCT-116 colon 13.7% | HCC-2998 colon 28.2% | KM12 colon 17.7%

O=C(Nc1cnc(Nc2ccc(N3CCOCC3)nc2)nc1Oc1ccc(C(F)(F)F)cc1)c1ccncc1
inactive: T-47D breast 72.9% | BT-549 breast 75.8% | MDA-MB-435 melanoma 91.3% | SW-620 colon 97.5% | MCF7 breast 77.3% | HCT-116 colon 61.9% | HCC-2998 colon 110% | KM12 colon 91%

C=C1C(=O)O[C@H]2[C@H]1CC/C(COC(=O)CSCSCC(=O)OC/C1=C/CC[C@@]3(C)O[C@H]3[C@H]3OC(=O)C(=C)[C@@H]3CC1)=C\CC[C@@]1(C)O[C@@H]21
active: BT-549 breast -5.92% | SW-620 colon -9.08% | HCT-116 colon -24%
inactive: T-47D breast 20.9% | MDA-MB-435 melanoma 26.6% | MCF7 breast 16.7% | HCC-2998 colon 16.5% | KM12 colon 35.1%

COc1cc(C(=O)c2c(-c3ccccc3)oc3c(OC)cccc23)cc(OC)c1OC
active: BT-549 breast -5.83% | MDA-MB-435 melanoma -28.9% | HCT-116 colon -8.11% | HCC-2998 colon -4.94% | KM12 colon 3.21%
inactive: T-47D breast 58.2% | SW-620 colon 20.1% | MCF7 breast 10.1%

CC1(C)CC2=C3C=C[C@@H]4[C@@]5(C)CCC(=O)C(C)(C)[C@@H]5CC[C@@]4(C)[C@]3(C)CC[C@@]2(C(=O)O)C[C@H]1O
active: HCT-116 colon 0.846%
inactive: T-47D breast 20.3% | BT-549 breast 34.3% | MDA-MB-435 melanoma 27.1% | SW-620 colon 32.9% | MCF7 breast 14.7% | HCC-2998 colon 35.4% | KM12 colon 27%

C/C(=N\O)[C@@H]1CC[C@]2(CO)CC[C@]3(C)[C@H](CC[C@@H]4[C@@]5(C)CCCNC(C)(C)[C@@H]5CC[C@]43C)[C@@H]12
inactive: T-47D breast 72.5% | BT-549 breast 90.5% | MDA-MB-435 melanoma 79.5% | SW-620 colon 88.5% | MCF7 breast 50.9% | HCT-116 colon 76.5% | HCC-2998 colon 103% | KM12 colon 83.6%

COc1cc(C2C(C(=O)OCc3ccccc3)=C(C)NC(C)=C2C(=O)OCc2ccccc2)cc(OC)c1OC
inactive: T-47D breast 11.9% | BT-549 breast 34% | MDA-MB-435 melanoma 27.3% | SW-620 colon 40.3% | MCF7 breast 10.4% | HCT-116 colon 17.1% | HCC-2998 colon 52% | KM12 colon 19.4%

O=C(/C=C/c1ccc(Oc2ccc(Br)cc2)cc1)c1ccc(Br)cc1
inactive: T-47D breast 92.3% | BT-549 breast 110% | MDA-MB-435 melanoma 93% | SW-620 colon 93.7% | MCF7 breast 73% | HCT-116 colon 97.6% | HCC-2998 colon 95.5% | KM12 colon 95.7%

CN1CCN(Cc2ccc(NC(=O)c3cncc(C#Cc4cnc(N)c5ncccc45)c3)cc2C(F)(F)F)CC1
inactive: T-47D breast 35.9% | BT-549 breast 34.1% | HCC-2998 colon 16.3%
active: MDA-MB-435 melanoma -64.7% | SW-620 colon -16.9% | MCF7 breast -74.2% | HCT-116 colon -63.8% | KM12 colon 5.04%

C=C1C(=O)O[C@H]2[C@H]1CC/C(COC(=O)c1ccc(C(=O)O)s1)=C\CC[C@@]1(C)O[C@@H]21
active: SW-620 colon 4.69%
inactive: T-47D breast 43% | BT-549 breast 42.9% | MDA-MB-435 melanoma 11.7% | MCF7 breast 13% | HCT-116 colon 11.4% | HCC-2998 colon 61.6% | KM12 colon 55.6%

Cc1cccc(N2CCC(=O)NC2=S)c1
inactive: T-47D breast 105% | BT-549 breast 104% | MDA-MB-435 melanoma 106% | SW-620 colon 103% | MCF7 breast 97.1% | HCT-116 colon 93.2% | HCC-2998 colon 95.4% | KM12 colon 107%

COc1ccc(Oc2nc(Nc3ccc(N4CCOCC4)cc3)ncc2NC(=O)Nc2cc(OC)cc(OC)c2)cc1
inactive: T-47D breast 48.8% | BT-549 breast 12.5% | SW-620 colon 19.6% | MCF7 breast 41.7% | KM12 colon 24%
active: MDA-MB-435 melanoma 6.76% | HCT-116 colon -55.5% | HCC-2998 colon 9.48%

C=C1C(=O)O[C@H]2[C@H]1CC/C(COC(=O)/C=C\C(=O)NCc1ccc(Cn3c(=O)sn(CCCCC)c3=O)cc1)=C\CC[C@@]1(C)O[C@@H]21
inactive: T-47D breast 71.7% | BT-549 breast 85.8% | MDA-MB-435 melanoma 60.6% | SW-620 colon 19.2% | MCF7 breast 36.6% | HCT-116 colon 40.3% | HCC-2998 colon 100% | KM12 colon 98.8%

Cc1nc2ccccc2c(/C=C/c2ccccc2)c1C(=O)/C=C/c1ccccc1
active: MDA-MB-435 melanoma -17.2% | SW-620 colon -65.6% | HCT-116 colon -43%
inactive: T-47D breast 15.6% | BT-549 breast 40.6% | MCF7 breast 17% | HCC-2998 colon 31.6% | KM12 colon 11.6%
